Compound activity from PubChem.
This is a sample that favours compounds with a hit; in the whole collection about 6.1% have one here.
ATXN2 expr inh – inhibitors of ATXN2 expression; HEK-293 ATXN2-luciferase reporter, luminescence, 24 h; Potency, µM (doses to about 57 µM), usual class: inhibitors; 360,000 compounds, 0.72% hits; further: nearly all actives have a fitted effect of over 55% in size
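qHTS (up to 57 uM final) was run with 24 h compound exposure of reporter cells at 37 °C. Each well was multiplexed: SteadyGlo luminescence measured ATXN2-luciferase expression after a fluorogenic Gly-Phe-AFC viability readout (25 uM final).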
TGFb SMAD3 inh – TGF-b pathway inhibition; Potency, µM (highest dose often 46.1 µM), usual class: inhibitors; 410,000 compounds, 1.2% hits; AID 588855; HepG2 CAGA-GFP TGF-b/SMAD3 reporter, GFP fluorescence, 18 h; TGF-beta stimulated, 500 pg/mL final; further: nearly all actives have a fitted effect of over 65% in size
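Smad-responsive CAGA-GFP expression was quantified in HEPG2 cells exposed to compounds and 500 pg/mL final TGF-beta for 18 h at 37 degrees C; unstimulated wells defined full inhibition.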
VP16 counter – inhibits Gal4-VP16 luciferase reporter, ROR gamma counter-screen. Drosophila S2 Gal4-VP16 UAS-luciferase, luminescence, 20 h. Potency, µM (highest dose often 53.6 µM), most hits filed as inhibitors. 310,000 compounds, 3.5% hits. AID 2546;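 further: Gal4-VP16 expression switched on by copper sulfate through the metallothionein promoter; nearly all actives have a fitted effect of over 50% in size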
HepG2 viability – kills HepG2 cells in TGF-b inhibitor counter-screen | HepG2 CAGA-GFP viability, ATP luminescence, 18 h | Potency, µM (doses to about 46.1 µM), hits mostly cytotoxic | 410,000 compounds, 0.76% hits | AID 588856
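CellTiter-Glo luminescence gave cytotoxicity after 18 hours at 37 degrees C. The cells were HepG2 CAGA-GFP in 1% FBS DMEM, stimulated with 500 pg/mL TGF-beta after compound addition. %Activity was normalised to no-cell wells (complete cell-killing) and DMSO (no toxicity), and curves were fitted and classified.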
RORg inh – ROR gamma (mouse) transcription inhibition; P51450; Drosophila S2 Gal4-RORgamma UAS-luciferase reporter, 20 h; Potency, µM (top dose mostly 53.6 µM), usual class: inhibitors; 310,000 compounds, 5.4% hits; AID 2551; further: nearly all actives have a fitted effect of over 60% in size
Target sequence (P51450 whole entry, looked up, the tested form may be a part): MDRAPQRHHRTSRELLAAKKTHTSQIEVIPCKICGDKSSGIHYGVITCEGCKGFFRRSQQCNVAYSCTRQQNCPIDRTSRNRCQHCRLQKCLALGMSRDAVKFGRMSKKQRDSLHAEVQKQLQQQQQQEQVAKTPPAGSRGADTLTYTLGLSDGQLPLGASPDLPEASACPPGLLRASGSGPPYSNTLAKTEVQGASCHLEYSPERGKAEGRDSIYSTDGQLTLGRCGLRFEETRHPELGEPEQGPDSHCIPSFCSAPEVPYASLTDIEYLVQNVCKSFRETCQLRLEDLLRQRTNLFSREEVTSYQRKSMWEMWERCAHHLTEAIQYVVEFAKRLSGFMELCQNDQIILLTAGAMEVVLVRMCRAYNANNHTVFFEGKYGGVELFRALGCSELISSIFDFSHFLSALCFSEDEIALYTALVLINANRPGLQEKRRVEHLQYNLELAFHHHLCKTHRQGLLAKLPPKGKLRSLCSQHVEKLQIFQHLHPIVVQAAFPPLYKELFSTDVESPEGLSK
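Schneider cells (Drosophila), stable Gal4 DBD–ROR gamma + UAS-luc; 1 hr cmpd preincubation; Cu2+ induction 700 uM final; 20 hr ambient; luminescence.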
ATXN viability – viability counter-screen for ATXN expression inhibitors; S2 cells (HEK-293 line with an ATXN2-luciferase reporter) viability, CellTiter-Fluor protease fluorescence, 24 h; Potency, µM (highest dose often 56.7 µM), actives largely listed as cytotoxic; 400,000 compounds, 0.49% hits; AID 651635; further: nearly all actives have a fitted effect of over 40% in size
Numbers stand for hits; [ ] = dose if it differs, or a comment. The call rests on the fitted dose curve; in most records, active means well fitted curve in the direction sought with a large enough effect; inconclusive means small, poorly fitted or top-dose-only effect, or another doubt; inactive means no such curve, though single readings can be large; an effect the other way counts as inactive or inconclusive.

What do the screens show for `CC(C)(C)c1ccc(S(=O)(=O)c2cn(CC(=O)Nc3ccccc3)c3ccccc3c2=O)cc1`?
ATXN2 expr inh: inactive; TGFb SMAD3 inh: inconclusive; HepG2 viability: inactive; ATXN viability: inconclusive

Results for CS(=O)(=O)N(CC(=O)NCCSCc1ccccc1)c1cc(C(F)(F)F)ccc1Cl ?
ATXN2 expr inh: inactive; TGFb SMAD3 inh: inconclusive; HepG2 viability: inactive; ATXN viability: inactive

What do the screens show for `O=C(Nc1nc(-c2nc3ccccc3s2)cs1)C1CC1`?
ATXN2 expr inh: inactive; TGFb SMAD3 inh: inactive; VP16 counter: inconclusive; HepG2 viability: inactive; RORg inh: 5.6µM; ATXN viability: inactive

How did Cn1cc([N+](=O)[O-])c(C(=O)Nc2nc(-c3ccc(Cl)cc3)cs2)n1 do in these assays?
ATXN2 expr inh: inactive; TGFb SMAD3 inh: inconclusive; VP16 counter: inactive; HepG2 viability: 6.3µM; RORg inh: inactive; ATXN viability: inactive

Results for COc1ccc(C(C)=O)cc1CSCCC(=O)O ?
ATXN2 expr inh: inactive; TGFb SMAD3 inh: inactive; VP16 counter: inactive; HepG2 viability: inactive; RORg inh: inactive; ATXN viability: inactive

How did Cc1ccsc1/C=N/Nc1cccc(C(=O)O)c1 do in these assays?
ATXN2 expr inh: inactive; TGFb SMAD3 inh: inactive; VP16 counter: inconclusive; HepG2 viability: inactive; RORg inh: inconclusive; ATXN viability: inconclusive

How did COc1ccc(CNCC(O)COc2ccc3[nH]c(=O)ccc3c2)cc1OC (configuration not stated) do in these assays?
ATXN viability: inactive

Results for CCn1c(C)nc2cc(C(=O)NNC(=S)Nc3ccccc3OC)ccc21 ?
ATXN2 expr inh: inactive; TGFb SMAD3 inh: inactive; VP16 counter: inactive; HepG2 viability: inactive; RORg inh: 13µM; ATXN viability: inconclusive

What do the screens show for `C=CCn1c(O)c(N=NC(=S)Nc2ccccc2C)c2cc(S(=O)(=O)N3CCOCC3)ccc21`?
ATXN2 expr inh: inactive; TGFb SMAD3 inh: inconclusive; VP16 counter: 2µM; HepG2 viability: inactive; RORg inh: 0.5µM; ATXN viability: inactive

What do the screens show for `COc1ccc(Cl)cc1NC(=S)Nc1ccccc1F`?
ATXN2 expr inh: inactive; TGFb SMAD3 inh: inactive; VP16 counter: inconclusive; HepG2 viability: inactive; RORg inh: inconclusive; ATXN viability: inactive

How did Cc1ccc(-n2cc(CN(C)Cc3nccn3C)c(-c3ccc(F)cc3)n2)cc1 do in these assays?
ATXN2 expr inh: inactive; TGFb SMAD3 inh: inconclusive; VP16 counter: inconclusive; HepG2 viability: inactive; RORg inh: 7.9µM; ATXN viability: inactive

How did Cc1cc2n(n1)SC(Nc1cc(Cl)ccc1Cl)N2 (configuration not stated) do in these assays?
ATXN2 expr inh: inactive; TGFb SMAD3 inh: inactive; VP16 counter: 0.562µM; HepG2 viability: inactive; RORg inh: 0.501µM; ATXN viability: inactive

What do the screens show for `COc1cccc(NC(=S)NCCN2CCOCC2)c1`?
ATXN2 expr inh: inactive; TGFb SMAD3 inh: inactive; VP16 counter: inactive; HepG2 viability: inactive; RORg inh: inactive; ATXN viability: inactive

Results for C1=Cc2ccccc2/C1=C/c1ccc2c(c1)OCO2 ?
TGFb SMAD3 inh: inactive; HepG2 viability: inactive

Results for CN(Cc1ccccc1)C(=O)c1ccc(NC(=O)Cc2cccc([N+](=O)[O-])c2)cc1 ?
ATXN2 expr inh: inactive; TGFb SMAD3 inh: inactive; HepG2 viability: inactive; ATXN viability: inactive

What do the screens show for `CSC(=S)N/N=C(\C)c1ccccc1`?
ATXN2 expr inh: inactive; TGFb SMAD3 inh: inconclusive; VP16 counter: 4.47µM; HepG2 viability: inactive; RORg inh: 0.447µM; ATXN viability: inactive

What do the screens show for `COc1ccc(-n2c(SCC(=O)N3CCCCC3)nc3ccccc3c2=O)cc1`?
ATXN2 expr inh: inactive; TGFb SMAD3 inh: inactive; VP16 counter: inactive; HepG2 viability: inactive; RORg inh: inactive; ATXN viability: inconclusive

How did CCOC(=O)c1cocc1C(=O)O do in these assays?
ATXN2 expr inh: inactive; TGFb SMAD3 inh: inconclusive; HepG2 viability: 1.6µM; ATXN viability: inactive
